Results: PubChem BioAssay AID1159580 (chemical genetic matrix, 2015)
The whole screen tested about 5,500 compounds, of which about 2,000 (36%) were called active. Not shown: some 18% with an inconclusive outcome. Rule as the data show it: active = normalized growth mostly below about 0.91 (no sharp cut-off); inconclusive = no clear call, values can overlap the other calls; inactive = mostly above about 0.92. The list shows a part of the results.

Test: chemical genetic growth profiling, strain panel (AID 1159580);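 also: tested at 20 µM; growth read once vehicle control cultures reached saturation at 30 °C; 1 = growth at the plate median or of vehicle wells; lower values mean less growth of the strain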
Conditions: S. cerevisiae deletion strains, growth OD
[1] = locus YAL021C, strain ccr4, stronger effect = lower value
[2] = locus YAL026C, strain drs2, stronger effect = lower value
[3] = locus YAL030W, strain snc1, stronger effect = lower value
[4] = locus YAL040C, strain CLN3, stronger effect = lower value
[5] = locus YBL061C, strain skt5, stronger effect = lower value
[6] = locus YBR009C, strain hhf1, stronger effect = lower value
[7] = locus YBR023C, strain chs3, stronger effect = lower value
[8] = locus YBR171W, strain sec66, stronger effect = lower value
[9] = locus YBR231C, strain swc5, stronger effect = lower value
[10] = locus YBR279W, strain paf1, stronger effect = lower value
[11] = locus YCL011C, strain gbp2, stronger effect = lower value
[12] = locus YCL016C, strain dcc1, stronger effect = lower value
[13] = locus YCL061C, strain MRC1 (second series), stronger effect = lower value
[14] = locus YCL069W, strain vba3, stronger effect = lower value
[15] = locus YCR088W, strain abp1, stronger effect = lower value
[16] = locus YDL005C, strain med2, stronger effect = lower value
[17] = locus YDL040C, strain nat1, stronger effect = lower value
[18] = locus YDR001C, strain nth1, stronger effect = lower value
[19] = locus YDR069C, strain doa4, stronger effect = lower value
[20] = locus YDR137W, strain rgp1, stronger effect = lower value
[21] = locus YDR150W, strain NUM1, stronger effect = lower value
[22] = locus YDR159W, strain sac3, stronger effect = lower value
[23] = locus YDR297W, strain sur2, stronger effect = lower value
[24] = locus YDR334W, strain swr1, stronger effect = lower value
[25] = locus YDR335W, strain msn5, stronger effect = lower value
[26] = locus YDR363W, strain ESC2, stronger effect = lower value
[27] = locus YDR392W, strain spt3, stronger effect = lower value
[28] = locus YEL003W, strain gim4, stronger effect = lower value
[29] = locus YEL037C, strain rad23, stronger effect = lower value
[30] = locus YEL061C, strain CIN8 (second series), stronger effect = lower value
[31] = locus YER002W, strain NOP16, stronger effect = lower value
[32] = locus YER015W, strain faa2, stronger effect = lower value
[33] = locus YER016W, strain bim1, stronger effect = lower value
[34] = locus YER111C, strain swi4, stronger effect = lower value
[35] = locus YER155C, strain BEM2 (second series), stronger effect = lower value
[36] = locus YFR010W, strain ubp6, stronger effect = lower value
[37] = locus YGL167C, strain pmr1, stronger effect = lower value
[38] = locus YGL173C, strain kem1, stronger effect = lower value
[39] = locus YGL227W, strain vid30, stronger effect = lower value
[40] = locus YGL240W, strain doc1, stronger effect = lower value
[41] = locus YGL253W, strain hxk2, stronger effect = lower value
[42] = locus YGR078C, strain PAC10, stronger effect = lower value
[43] = locus YHR013C, strain ard1, stronger effect = lower value
[44] = locus YHR027C, strain rpn1, stronger effect = lower value
[45] = locus YHR030C, strain SLT2, stronger effect = lower value
[46] = locus YHR079C, strain IRE1, stronger effect = lower value
[47] = locus YHR142W, strain chs7, stronger effect = lower value
[48] = locus YJL092W, strain hpr5, stronger effect = lower value
[49] = locus YJL095W, strain BCK1 (second series), stronger effect = lower value
[50] = locus YJL095W, strain BCK1, stronger effect = lower value
[51] = locus YJL115W, strain asf1, stronger effect = lower value
[52] = locus YJL129C, strain trk1, stronger effect = lower value
[53] = locus YJL154C, strain vps35, stronger effect = lower value
[54] = locus YJL164C, strain tpk1, stronger effect = lower value
[55] = locus YJL166W, strain qcr8, stronger effect = lower value
[56] = locus YJR066W, strain TOR1, stronger effect = lower value
[57] = locus YJR075W, strain HOC1, stronger effect = lower value
[58] = locus YKL160W, strain elf1, stronger effect = lower value
[59] = locus YKR026C, strain gcn3, stronger effect = lower value
[60] = locus YKR091W, strain srl3, stronger effect = lower value
[61] = locus YLL001W, strain dnm1, stronger effect = lower value
[62] = locus YLL026W, stronger effect = lower value
[63] = locus YLL041C, strain sdh2, stronger effect = lower value
[64] = locus YLR027C, strain aat2, stronger effect = lower value
[65] = locus YLR113W, strain HOG1, stronger effect = lower value
[66] = locus YLR221C, strain rsa3, stronger effect = lower value
[67] = locus YLR258W, strain gsy2, stronger effect = lower value
[68] = locus YLR262C, strain YPT6 (second series), stronger effect = lower value
[69] = locus YLR320W, strain mms22, stronger effect = lower value
[70] = locus YLR342W, strain FKS1, stronger effect = lower value
[71] = locus YLR357W, strain rsc2, stronger effect = lower value
[72] = locus YLR370C, strain arc18, stronger effect = lower value
[73] = locus YLR384C, strain iki3, stronger effect = lower value
[74] = locus YML120C, strain ndi1, stronger effect = lower value
[75] = locus YMR058W, strain fet3, stronger effect = lower value
[76] = locus YMR125W, strain sto1, stronger effect = lower value
[77] = locus YMR129W, stronger effect = lower value
[78] = locus YMR205C, strain PFK2, stronger effect = lower value
[79] = locus YMR231W, strain pep5, stronger effect = lower value
[80] = locus YMR307W, strain GAS1, stronger effect = lower value
[81] = locus YNL071W, strain lat1, stronger effect = lower value
[82] = locus YNL153C, strain GIM3, stronger effect = lower value
[83] = locus YNL175C, strain NOP13, stronger effect = lower value
[84] = locus YNL183C, strain NPR1, stronger effect = lower value
[85] = locus YNL197C, strain WHI3, stronger effect = lower value
[86] = locus YNL209W, strain ssb2, stronger effect = lower value
[87] = locus YNL224C, strain SQS1, stronger effect = lower value
[88] = locus YNL248C, strain rpa49, stronger effect = lower value
[89] = locus YNL322C, strain KRE1 (second series), stronger effect = lower value
[90] = locus YNL322C, strain KRE1, stronger effect = lower value
[91] = locus YNR049C, strain mso1, stronger effect = lower value
[92] = locus YOR001W, strain rrp6, stronger effect = lower value
[93] = locus YOR070C, strain gyp1, stronger effect = lower value
[94] = locus YOR080W, strain dia2, stronger effect = lower value
[95] = locus YOR083W, strain WHI5 (second series), stronger effect = lower value
[96] = locus YOR083W, strain WHI5, stronger effect = lower value
[97] = locus YOR106W, strain vam3, stronger effect = lower value
[98] = locus YOR231W, strain MKK1, stronger effect = lower value
[99] = locus YOR265W, strain rbl2, stronger effect = lower value
[100] = locus YOR270C, strain vph1, stronger effect = lower value
[101] = locus YOR290C, strain snf2, stronger effect = lower value
[102] = locus YPL051W, strain arl3, stronger effect = lower value
[103] = locus YPL055C, strain LGE1, stronger effect = lower value
[104] = locus YPL078C, strain atp4, stronger effect = lower value
[105] = locus YPL106C, strain sse1, stronger effect = lower value
[106] = locus YPL240C, strain hsp82, stronger effect = lower value
[107] = locus YPL241C, strain CIN2, stronger effect = lower value
[108] = locus YPL256C, strain CLN2, stronger effect = lower value

Measured: normalized growth

Cc1cn[nH]c1
active: locus YDR195W, strain ref2 1.16 [resistant]
inactive: [1] 1.05 | [2] 1.02 | [3] 1.03 | [4] 0.992 | [5] 1.02 | [6] 1.02 | [7] 1.03 | [8] 1.04 | [9] 1.04 | [10] 1.02 | [11] 1.02 | [12] 1.02 | [13] 0.99 | [14] 1.03 | [15] 1.01 | [16] 1.03 | [17] 1.01 | [18] 1.01 | [19] 1.06 | [20] 1.01 | [21] 0.986 | [22] 0.99 | [23] 1.02 | [24] 1.03 | [25] 1.02 | [26] 1.02 | [27] 1.1 | [28] 1.02 | [29] 1.01 | [30] 1.01 | [31] 1.01 | [32] 1.02 | [33] 1.01 | [34] 1.02 | [35] 1.13 | [36] 1.05 | [37] 1.02 | [38] 1.01 | [39] 1.01 | [40] 1.05 | [41] 1.01 | [42] 0.984 | [43] 1.1 | [44] 1.03 | [45] 0.971 | [46] 0.962 | [47] 1.06 | [48] 1.02 | [49] 1.02 | [50] 1.03 | [51] 1.01 | [52] 1.06 | [53] 1.02 | [54] 1.03 | [55] 1.03 | [56] 0.924 | [57] 1.02 | [58] 1.01 | [59] 1.01 | [60] 1.02 | [61] 1.02 | [62] 1.02 | [63] 1.02 | [64] 1.01 | [65] 1.02 | [66] 1.02 | [67] 1.03 | [68] 1.02 | [69] 1.08 | [70] 1.03 | [71] 1.09 | [72] 1.03 | [73] 1.01 | [74] 1.01 | [75] 1.03 | [76] 1.03 | [77] 1.01 | [78] 1.08 | [79] 1.02 | [80] 1 | [81] 1.06 | [82] 1.02 | [83] 0.994 | [84] 0.934 | [85] 0.996 | [86] 1.02 | [87] 1.02 | [88] 1.02 | [89] 1.02 | [90] 0.974 | [91] 1.01 | [92] 1.03 | [93] 1.02 | [94] 1.04 | [95] 1.01 | [96] 1.02 | [97] 1.03 | [98] 0.985 | [99] 1.02 | [100] 1.08 | [101] 1.03 | [102] 1.02 | [103] 1.02 | [104] 1.04 | [105] 1.1 | [106] 1.01 | [107] 0.981 | [108] 0.938

Cc1scc2c1N(C(=O)CN1CCN(C)CC1)c1ccccc1NC2=O
inactive: locus YAL013W, strain DEP1, stronger effect = lower value 0.967 | [1] 0.984 | [2] 0.972 | [3] 0.939 | [4] 0.985 | [5] 0.963 | [6] 0.989 | [7] 0.947 | [8] 0.954 | [9] 0.972 | [10] 0.958 | [11] 0.954 | [12] 0.975 | [13] 1 | [14] 0.971 | [15] 0.969 | [16] 0.956 | [17] 0.967 | [18] 0.948 | [19] 0.922 | [20] 0.941 | [21] 0.998 | [22] 0.94 | locus YDR195W, strain ref2 0.899 | [23] 0.974 | [24] 0.943 | [25] 0.955 | [26] 0.984 | [27] 1.01 | [28] 0.976 | [29] 0.957 | [30] 0.96 | [31] 1 | [32] 0.974 | [33] 0.967 | [34] 0.965 | [35] 0.939 | [36] 0.95 | [37] 0.943 | [38] 0.978 | [39] 0.947 | [40] 0.966 | [41] 0.965 | [42] 0.996 | [43] 0.967 | [44] 0.966 | [45] 1.08 | [46] 1.1 | [47] 0.942 | [48] 0.965 | [49] 0.96 | [50] 1.11 | [51] 0.952 | [52] 0.948 | [53] 0.961 | [54] 0.995 | [55] 0.949 | locus YJL187C, strain SWE1, stronger effect = lower value 0.968 | [56] 0.962 | [57] 0.979 | [58] 0.981 | [59] 0.96 | [60] 0.977 | [61] 0.968 | [62] 0.949 | [63] 0.968 | [64] 0.977 | [65] 0.977 | [66] 0.995 | [67] 0.963 | [68] 0.962 | [69] 1 | [70] 0.98 | [71] 0.948 | [72] 0.945 | [73] 0.962 | [74] 0.964 | [75] 0.952 | [76] 0.948 | [77] 0.982 | [78] 0.967 | [79] 0.972 | locus YMR263W, strain SAP30, stronger effect = lower value 0.989 | [80] 0.981 | [81] 0.979 | [82] 1 | [83] 1.02 | [84] 0.938 | [85] 0.979 | [86] 0.973 | [87] 1.02 | [88] 0.964 | [89] 0.967 | [90] 0.972 | [91] 0.962 | [92] 0.972 | [93] 0.984 | [94] 0.958 | [95] 0.995 | [96] 0.982 | [97] 0.948 | [98] 1.05 | [99] 0.965 | [100] 0.866 | [101] 0.974 | [102] 0.985 | [103] 0.962 | [104] 0.957 | [105] 0.936 | [106] 0.979 | [107] 1 | [108] 1.1
